Assay [1] is described as follows: AP1 Signaling Pathway (AID 357; active = well fitted curve in either direction with a large enough effect, not every such curve was filed as active;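 also: ME-180 reporter cells stimulated with EGF at its EC50 level; % is scaled to controls: 0 for no effect and ±100 for the full control effect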). Conditions: ME-180 AP-1-bla reporter, EGF-induced, beta-lactamase ratio, 5 h; at 7.69 µM (top of the series) unless noted. The method in brief:
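In this screen, ME-180 cells in Opti-MEM with 0.5% dialyzed FBS received EC50 EGF and compound titrations for 5 h. AP-1 reporter beta-lactamase was detected via CCF4 ratio, giving AC50 for positive and negative modulators.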

A short description of assay [2]: NFAT Signaling Pathway (AID 444; active = well fitted curve in either direction with a large enough effect, not every such curve was filed as active;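 also: carbachol stimulus at about its EC50 of 1 µM final; % is scaled to controls: 0 for no effect and ±100 for the full control effect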). Particulars: Jurkat NFAT-bla M1, carbachol, beta-lactamase ratio, 5 h; at 7.69 µM (top of the series) unless noted. The method in brief:
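Read-out: CCF4 FRET ratio (460 nm/530 nm) after 1 h RT dye loading, used for %activity and AC50 from titration series. Cells: Jurkat NFAT-β-lactamase/M1 line, treated with compound plus 1 uM carbachol for 5 h, 37 °C.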

Assay [3] in a line: Stat Signaling Pathway (AID 446; active = well fitted curve in either direction with a large enough effect, not every such curve was filed as active;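 also: ME-180 cervical cancer cells given 40 pM IL-6 alongside compound; SIE-controlled beta-lactamase reporter measured as 460/530 nm FRET emission ratio; % is scaled to controls: 0 for no effect and ±100 for the full control effect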). Conditions: ME-180 SIE beta-lactamase reporter, IL-6 stimulated, 5 h; at 7.69 µM (top of the series) unless noted. The method in brief: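 ME-180 SIE-bla cells; overnight plating; cpd + IL-6 40 pM, 5 h, 37 C; LiveBLAzer 2.5 h RT; 460/530 nm emission ratio. Normalized to 300 pM IL-6 and 125 nM JAK inhibitor controls.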
The target of assay [4] is Glucocorticoid receptor (Homo sapiens) (UniProt P04150). Kind of assay: GR-GFP Redistribution (AID 450;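 active = compounds whose dose series gives a full or clear partial fitted curve of increased nuclear translocation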; also: potency is read from the fitted curve at half-maximal effect). Conditions: U2OS GR-GFP nuclear translocation, laser cytometry, 2 h.
Assay [5] has the same target. In words: GR-EFC Redistribution (AID 451; calls by dose curve; also: potency is read from the fitted curve at half-maximal effect). Particulars: CHO-K1 GR-EFC translocation, beta-gal luminescence, 2 h. Put shortly:
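Translocation of GR-ED fusion to nuclear EA restores b-gal, read by luminescence after 1 h room-temperature detection. Engineered CHO-K1 biosensor cells, 1,000/well, exposed 2 h at 37 C to titrations up to 46 uM final.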

Assay [6] deals with Mitogen-activated protein kinase 10 (Mus musculus) (UniProt Q61831). In words: JNK3 AlphaScreen Assay (AID 530; active = well fitted curve in either direction with a large enough effect, not every such curve was filed as active;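 also: kinase came from lysate of stimulated human HepG2 cells; signal reports phosphorylation of biotinylated GST-cJun 1-79 at Ser73 with 10 µM ATP; % is scaled to controls: 0 for no effect and ±100 for the full control effect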). Put shortly: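 Room-temperature AlphaScreen kinase assay; pre-activated HepG2 lysate as JNK3 source, biotin-GST-cJun(1-79) substrate, 10 uM ATP, compound 15 min preincubation.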
For assay [7], the target named is 3',5'-cyclic-AMP phosphodiesterase 4B (Homo sapiens) (UniProt Q07343). In words: qHTS Assay for Inhibitors of PDE-IV (AID 607; active = well fitted activation curve with a large enough effect in the main read-out, with a control signal flat, not every such curve was filed as active; also: % of control where 0% means no effect). The method in brief: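 ACTOne HEK293 cells carry a modified cAMP-gated CNG channel and express endogenous PDE4; plated 1000 cells/well, compounds up to 22.9 uM final. Membrane-potential dye fluorescence (ex 535/em 590) was read; parental cells received 10 uM forskolin + 100 uM RO 20-1724.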

Assay [8] deals with Dual specificity protein kinase CLK4 (Homo sapiens) (UniProt Q9HAZ1). In words: qHTS Assay for Inhibitors of CDC-like Kinase 4 (Kinase-Glo Assay) (AID 1770). Also: nearly all actives have a fitted effect of over 65% in size. Also: potency is read from the fitted curve at half-maximal effect. The method in brief: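 Substrate mix (RS peptide 100 uM, ATP 1 uM) dispensed, compound pinned in, then Clk4 added to 25 nM final. Incubated 4.5 h at RT; Kinase-Glo reagent added, luminescence read after 5 min.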
Assay [9] shares this target. In words: qHTS Assay for Inhibitors of CDC-like Kinase 4 (ADP-Glo Assay) (AID 1771). Also: nearly all actives have a fitted effect of over 70% in size. Also: potency is read from the fitted curve at half-maximal effect. The method in brief: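 Kinase reaction: Clk4 at 25 nM, RS repeat peptide substrate at 100 uM, ATP at 1 uM, 1 hr, room temperature. Product ADP detected as luciferase signal via ADP-Glo.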
For assay [10] the target is unchanged. Kind of assay: qHTS Assay for Inhibitors of CDC-like Kinase 4 (ADP-FP Assay) (AID 1795).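 Also: recombinant human CLK4 phosphorylating RS repeat peptide at 1 µM ATP; % is scaled to controls: 0 for no effect and ±100 for the full control effect; nearly all actives have a fitted effect of over 60% in size.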 Put shortly: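 Clk4 6.25 nM; RS peptide 100 uM; ATP 1 uM; 25 mM Tris pH 7.5, 10 mM MgCl2; 1 h reaction. ADP detected via antibody/orange tracer FP displacement; TG003 positive control.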
For assay [11], the target named is Ubiquitin carboxyl-terminal hydrolase 1 (Homo sapiens) (UniProt O94782). In words: Inhibitors of USP1/UAF1: Pilot qHTS (AID 504865).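 Also: rhodamine fluorescence freed from ubiquitin-rhodamine substrate followed over time; top concentration of the series differs between compounds; % is scaled to controls: 0 for no effect and ±100 for the full control effect; nearly all actives have a fitted effect of over 35% in size.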 Put shortly:
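In 50mM HEPES pH 7.8 containing 0.5mM EDTA, 1mM TCEP, 0.1 mg/ml BSA and 0.01% Tween-20, 1nM USP1/UAF1 is exposed to compound for 15 min, then Ub-Rho (150nM final) is added and fluorescence is read over time.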

Assay [12] can be described thus: Primary qHTS for small molecule stabilizers of the endoplasmic reticulum resident proteome: Secreted ER Calcium Modulated Protein (SERCaMP) assay (AID 1508630). Also: % is scaled to controls: 0 for no effect and ±100 for the full control effect. Put shortly:
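GLuc-SERCaMP-expressing SH-SY5Y cells, pretreated 16 h with compound, are challenged with thapsigargin to empty ER calcium stores; after 4 h, coelenterazine is added directly to the medium and luminescence is imaged.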

The target of assay [13] is Lysosomal acid glucosylceramidase (Homo sapiens) (UniProt P04062). In words: Glucocerebrosidase-p2 (AID 348; in the data active = potency below about 10 µM; also: potency is read from the fitted curve at half-maximal effect). Particulars: purified GBA, blue fluorogenic substrate, 40 min. Put shortly:
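Compounds titrated from 0.6 nM upwards against 0.2 nM enzyme in pH 5.9 citric acid/KH2PO4, taurocholate, tween-20; blue fluorogenic substrate 80 uM, 40 min room temperature, stopped and read Ex 365/Em 440 for AC50.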

Assay [14] has as its target Cytochrome P450 3A4 (Homo sapiens) (UniProt P08684). In words: qHTS Assay for Activators of Cytochrome P450 3A4 (AID 885). Also: nearly all actives have a fitted effect of over 65% in size. The method in brief: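 20nM CYP3A4 + 25uM Luciferin-PPXE (=KM), 200mM KPO4; cpd 10 min RT; NADPH regen, 60 min RT; stop w/ detection buffer, 20 min; luminescence. Normalized to 57 uM ketoconazole.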
The nature of assay [15]: qHTS Assay for Identification of Small Molecule Agonists for Hypoxia Response Element Signaling Pathway (AID 914; active = well fitted activation curve with a large enough effect in the signal ratio, with a control signal flat, not every such curve was filed as active; the % refers to the signal ratio; also: potency is read from the fitted curve at half-maximal effect). Conditions: ME-180 (cervical carcinoma) HRE-bla reporter, beta-lactamase ratio, CoCl2, 17 h; activation: active compounds read high. Put shortly:
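In Opti-MEM containing 0.5% dialyzed FBS and 10 mM HEPES, ME-180 HRE-bla cells received a compound titration and EC50 CoCl2. They were incubated 17 hours, then CCF4-loaded 2.5 hours at room temperature before ratio reading.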

The target of assay [16] is Cytochrome P450 1A2 (Homo sapiens) (UniProt P05177). Kind of assay: p450-cyp1a2 (AID 410; calls by dose curve; also: potency is read from the fitted curve at half-maximal effect). Put shortly:
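Inhibition was calculated relative to 57 uM furafylline (full inhibition). The reaction used human CYP1A2 at 20nM with Luciferin-ME at its Km, 100uM, driven by an NADPH-regenerating system for 60 min at room temperature.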

Assay [17] addresses Cytochrome P450 2C9 (Homo sapiens) (UniProt P11712). Kind of assay: qHTS Assay for Inhibitors and Substrates of Cytochrome P450 2C9 (AID 883). Also: % is scaled to controls: 0 for no effect and ±100 for the full control effect; nearly all actives have a fitted effect of over 60% in size. The method in brief:
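Inhibition of CYP2C9 is scored as loss of luminescence, with 57uM sulphaphenazole defining 100% inhibition. Substrate Luciferin-H is used at 100uM, equal to its KM; enzyme at 10nM in 25mM KPO4, 60 min at 37C with NADPH regeneration.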

The target in assay [18] is Cytochrome P450 3A4 (Homo sapiens) (UniProt P08684). Kind of assay: qHTS Assay for Inhibitors and Substrates of Cytochrome P450 3A4 (AID 884). Also: potency is read from the fitted curve at half-maximal effect; nearly all actives have a fitted effect of over 50% in size. The method in brief: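 20 nM human CYP3A4 with 25 uM Luciferin-PPXE (at KM) in 200 mM KPO4, preincubated 10 min with compound; NADPH regeneration started a 60 min RT reaction. Luciferin detected by luminescence, normalized to 57 uM ketoconazole as full inhibition.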

Assay [19] deals with Cytochrome P450 2C19 (Homo sapiens) (UniProt P33261). In words: qHTS Assay for Inhibitors and Substrates of Cytochrome P450 2C19 (AID 899). Also: potency is read from the fitted curve at half-maximal effect; nearly all actives have a fitted effect of over 60% in size. The method in brief:
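5nM enzyme + 10uM Luciferin-H EGE (=KM), 50mM KPO4; cpd pin-transferred, 10 min 37C; NADPH regen, 60 min 37C; stopped w/ luciferin detection reagent, 20 min; luminescence. Normalized to 57uM ketoconazole (AC100).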

Unmarked numbers belong to inactive results. Records with an inconclusive call do not appear. The source made the active and inactive calls. Unless noted, calls follow the shape of the dose curve; as a rule, active = well fitted curve in the direction sought with a large enough effect; inconclusive = small, poorly fitted or top-dose-only effect, or another doubt; inactive = no such curve, though single readings can be large; an effect the other way counts as inactive or inconclusive.

3',5'-cyclic-AMP phosphodiesterase 4B (Homo sapiens), sequence (Q07343 whole entry, looked up): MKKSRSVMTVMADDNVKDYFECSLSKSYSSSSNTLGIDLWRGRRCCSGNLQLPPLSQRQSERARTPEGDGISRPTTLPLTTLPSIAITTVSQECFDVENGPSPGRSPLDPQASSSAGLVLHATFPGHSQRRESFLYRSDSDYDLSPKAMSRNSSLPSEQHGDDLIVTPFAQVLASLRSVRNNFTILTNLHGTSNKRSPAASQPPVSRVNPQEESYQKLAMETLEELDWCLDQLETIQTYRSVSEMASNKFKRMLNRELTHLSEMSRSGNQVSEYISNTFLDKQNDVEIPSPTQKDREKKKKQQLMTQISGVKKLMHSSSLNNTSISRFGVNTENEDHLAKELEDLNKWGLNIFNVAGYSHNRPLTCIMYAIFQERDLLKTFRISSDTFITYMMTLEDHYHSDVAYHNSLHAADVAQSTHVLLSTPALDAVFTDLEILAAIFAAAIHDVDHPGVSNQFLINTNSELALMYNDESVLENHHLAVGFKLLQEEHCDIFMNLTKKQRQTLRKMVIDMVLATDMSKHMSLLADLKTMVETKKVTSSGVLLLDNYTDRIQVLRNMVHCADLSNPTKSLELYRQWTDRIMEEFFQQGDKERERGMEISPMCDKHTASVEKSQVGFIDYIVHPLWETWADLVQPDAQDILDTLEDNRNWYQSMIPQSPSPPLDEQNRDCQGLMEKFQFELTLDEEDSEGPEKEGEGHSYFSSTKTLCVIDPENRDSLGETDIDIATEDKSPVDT
Cytochrome P450 1A2 (Homo sapiens), sequence (P05177 whole entry, looked up): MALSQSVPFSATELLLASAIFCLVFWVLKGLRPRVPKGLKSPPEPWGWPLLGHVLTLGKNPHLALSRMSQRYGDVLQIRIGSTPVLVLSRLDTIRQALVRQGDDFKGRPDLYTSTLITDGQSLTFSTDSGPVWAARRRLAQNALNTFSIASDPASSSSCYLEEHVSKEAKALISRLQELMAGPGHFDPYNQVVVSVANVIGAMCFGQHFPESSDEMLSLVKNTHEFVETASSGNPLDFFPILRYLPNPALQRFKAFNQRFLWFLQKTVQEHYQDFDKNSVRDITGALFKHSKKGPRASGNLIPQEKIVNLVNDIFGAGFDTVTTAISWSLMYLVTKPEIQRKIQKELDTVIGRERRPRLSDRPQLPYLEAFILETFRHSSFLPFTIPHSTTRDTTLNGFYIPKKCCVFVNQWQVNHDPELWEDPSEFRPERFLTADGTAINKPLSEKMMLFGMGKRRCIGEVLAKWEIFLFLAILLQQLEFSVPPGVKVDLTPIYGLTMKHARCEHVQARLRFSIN
Dual specificity protein kinase CLK4 (Homo sapiens), sequence (Q9HAZ1 whole entry, looked up): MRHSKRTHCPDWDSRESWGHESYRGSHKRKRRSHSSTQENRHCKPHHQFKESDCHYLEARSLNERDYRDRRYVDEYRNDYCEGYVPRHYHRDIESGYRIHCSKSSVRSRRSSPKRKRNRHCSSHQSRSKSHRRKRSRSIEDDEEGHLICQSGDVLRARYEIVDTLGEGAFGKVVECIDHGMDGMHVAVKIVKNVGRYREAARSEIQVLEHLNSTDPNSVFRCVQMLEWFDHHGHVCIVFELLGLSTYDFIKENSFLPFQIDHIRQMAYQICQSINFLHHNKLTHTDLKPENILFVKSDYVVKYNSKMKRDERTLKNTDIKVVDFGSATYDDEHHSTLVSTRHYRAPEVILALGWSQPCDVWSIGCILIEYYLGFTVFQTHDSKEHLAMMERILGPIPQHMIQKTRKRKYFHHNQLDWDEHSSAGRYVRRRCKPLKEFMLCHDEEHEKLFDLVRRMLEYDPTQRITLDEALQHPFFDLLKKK
Glucocorticoid receptor (Homo sapiens), sequence (P04150 whole entry, looked up): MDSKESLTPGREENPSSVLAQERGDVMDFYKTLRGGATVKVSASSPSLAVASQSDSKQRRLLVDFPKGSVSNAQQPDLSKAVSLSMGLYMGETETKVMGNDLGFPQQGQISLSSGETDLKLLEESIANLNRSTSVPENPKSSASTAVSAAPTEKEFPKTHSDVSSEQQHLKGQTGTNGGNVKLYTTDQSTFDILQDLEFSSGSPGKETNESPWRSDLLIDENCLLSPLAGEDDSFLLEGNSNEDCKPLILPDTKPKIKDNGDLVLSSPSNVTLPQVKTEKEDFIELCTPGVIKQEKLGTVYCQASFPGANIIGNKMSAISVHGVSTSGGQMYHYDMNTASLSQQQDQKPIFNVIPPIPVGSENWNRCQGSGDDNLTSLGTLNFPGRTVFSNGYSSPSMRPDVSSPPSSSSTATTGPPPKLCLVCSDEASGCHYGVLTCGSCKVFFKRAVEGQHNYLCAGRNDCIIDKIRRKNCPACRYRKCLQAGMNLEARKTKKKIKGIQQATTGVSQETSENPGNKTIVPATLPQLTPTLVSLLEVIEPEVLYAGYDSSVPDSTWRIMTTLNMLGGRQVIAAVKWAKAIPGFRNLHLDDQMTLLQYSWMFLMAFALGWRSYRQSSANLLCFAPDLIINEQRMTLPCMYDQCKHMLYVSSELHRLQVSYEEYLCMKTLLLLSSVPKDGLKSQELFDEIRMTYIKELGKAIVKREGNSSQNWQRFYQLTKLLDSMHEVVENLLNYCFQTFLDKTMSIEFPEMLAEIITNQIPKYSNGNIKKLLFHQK
Cytochrome P450 3A4 (Homo sapiens), sequence (P08684 whole entry, looked up): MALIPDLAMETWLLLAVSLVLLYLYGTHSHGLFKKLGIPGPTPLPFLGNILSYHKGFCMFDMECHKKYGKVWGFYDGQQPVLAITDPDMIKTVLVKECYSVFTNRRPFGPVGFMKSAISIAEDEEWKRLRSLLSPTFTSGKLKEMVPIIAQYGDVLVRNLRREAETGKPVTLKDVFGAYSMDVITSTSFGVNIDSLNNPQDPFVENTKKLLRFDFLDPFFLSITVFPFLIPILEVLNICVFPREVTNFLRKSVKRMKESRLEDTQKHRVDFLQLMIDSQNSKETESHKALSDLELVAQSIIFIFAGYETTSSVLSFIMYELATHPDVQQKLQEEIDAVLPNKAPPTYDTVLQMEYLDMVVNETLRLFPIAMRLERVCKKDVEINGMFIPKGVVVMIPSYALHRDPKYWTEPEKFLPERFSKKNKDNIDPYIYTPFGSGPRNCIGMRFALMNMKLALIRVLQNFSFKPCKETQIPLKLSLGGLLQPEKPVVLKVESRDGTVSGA
Ubiquitin carboxyl-terminal hydrolase 1 (Homo sapiens), sequence (O94782 whole entry, looked up): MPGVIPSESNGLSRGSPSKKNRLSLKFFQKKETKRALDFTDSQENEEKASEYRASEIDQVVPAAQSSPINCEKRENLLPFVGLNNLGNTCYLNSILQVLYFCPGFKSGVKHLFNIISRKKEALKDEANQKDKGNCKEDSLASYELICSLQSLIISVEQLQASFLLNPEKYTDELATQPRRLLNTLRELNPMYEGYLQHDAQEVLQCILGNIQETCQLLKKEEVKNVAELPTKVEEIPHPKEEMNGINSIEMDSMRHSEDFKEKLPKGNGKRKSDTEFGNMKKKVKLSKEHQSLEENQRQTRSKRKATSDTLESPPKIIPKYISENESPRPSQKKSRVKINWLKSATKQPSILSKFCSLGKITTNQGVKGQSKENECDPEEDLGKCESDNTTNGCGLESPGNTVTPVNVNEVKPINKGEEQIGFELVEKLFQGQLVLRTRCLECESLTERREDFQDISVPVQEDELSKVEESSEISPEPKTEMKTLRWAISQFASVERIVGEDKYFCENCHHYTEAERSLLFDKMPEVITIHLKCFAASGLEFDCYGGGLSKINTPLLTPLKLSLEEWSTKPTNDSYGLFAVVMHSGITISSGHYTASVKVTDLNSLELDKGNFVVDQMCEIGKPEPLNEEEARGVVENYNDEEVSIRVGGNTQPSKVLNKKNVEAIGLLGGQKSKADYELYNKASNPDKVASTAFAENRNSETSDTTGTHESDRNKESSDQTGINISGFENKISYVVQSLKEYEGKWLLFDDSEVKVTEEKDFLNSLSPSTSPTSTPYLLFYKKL
Lysosomal acid glucosylceramidase (Homo sapiens), sequence (P04062 whole entry, looked up): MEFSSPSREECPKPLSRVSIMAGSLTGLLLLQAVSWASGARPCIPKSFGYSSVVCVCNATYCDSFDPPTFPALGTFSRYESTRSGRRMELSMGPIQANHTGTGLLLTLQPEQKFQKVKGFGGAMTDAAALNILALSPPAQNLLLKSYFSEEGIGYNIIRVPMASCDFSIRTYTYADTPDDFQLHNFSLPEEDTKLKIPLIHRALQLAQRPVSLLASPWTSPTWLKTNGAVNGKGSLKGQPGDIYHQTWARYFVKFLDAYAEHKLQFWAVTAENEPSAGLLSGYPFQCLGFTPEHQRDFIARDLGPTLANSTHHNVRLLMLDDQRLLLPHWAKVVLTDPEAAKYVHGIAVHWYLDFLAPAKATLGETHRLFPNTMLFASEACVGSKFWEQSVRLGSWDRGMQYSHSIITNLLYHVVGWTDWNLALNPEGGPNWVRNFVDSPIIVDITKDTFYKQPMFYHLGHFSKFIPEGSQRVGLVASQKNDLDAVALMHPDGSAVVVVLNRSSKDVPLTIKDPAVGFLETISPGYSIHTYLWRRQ
Cytochrome P450 2C19 (Homo sapiens), sequence (P33261 whole entry, looked up): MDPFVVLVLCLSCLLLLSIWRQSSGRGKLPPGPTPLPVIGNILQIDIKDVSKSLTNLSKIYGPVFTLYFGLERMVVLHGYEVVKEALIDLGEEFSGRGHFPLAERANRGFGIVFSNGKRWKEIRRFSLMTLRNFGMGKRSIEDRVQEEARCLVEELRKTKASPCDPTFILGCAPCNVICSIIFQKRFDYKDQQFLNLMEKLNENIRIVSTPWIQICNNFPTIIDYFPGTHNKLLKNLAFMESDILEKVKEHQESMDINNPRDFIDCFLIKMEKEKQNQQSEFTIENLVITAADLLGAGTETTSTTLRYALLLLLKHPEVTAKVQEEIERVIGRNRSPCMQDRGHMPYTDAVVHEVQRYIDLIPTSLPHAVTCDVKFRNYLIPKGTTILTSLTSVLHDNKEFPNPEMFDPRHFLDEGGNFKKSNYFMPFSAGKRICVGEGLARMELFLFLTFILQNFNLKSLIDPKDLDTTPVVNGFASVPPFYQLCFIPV

Regarding `CNc1ccnc(-c2cccc(NS(C)(=O)=O)c2)n1`, the activity change, negative = inhibition in assay [1] was 13.6%; in assay [2], 18.6%. In assay [3], the activity, negative = inhibition is -1.8%. Besides, the Potency in assay [4] and in assay [5] was > 46 µM each time. For the same compound, the Potency entry in assay [6], in assay [7], in [8], in assay [9], in [10] and in assay [11] was “inactive” in each case. Also, the result in assay [12] was inactive.
Regarding `CN(C)c1ncc2nc(-c3ccccc3)c(=O)n(Cc3cccs3)c2n1`, the Potency was > 11.4 µM in assay [13], > 9.22 µM in assay [4], > 46 µM in assay [5] and 3.16 µM (active) in assay [15]. Besides, the Potency result in [14], in [8], in assay [9], in assay [10] and in assay [11] was “inactive” in each case. Further, the result in assay [12] was inactive.
In the case of `CN(C)c1nc(-c2cccnc2)nc2ccccc12`, the Potency is > 11.4 µM in assay [13]; 0.126 µM (active) in [16]; > 46 µM in assay [4]; > 46 µM in assay [5]; 7.94 µM (active) in assay [18]; 28.2 µM (active) in [8]. For the same compound, in assay [9], the Potency was 25.1 µM (active). The activity change, negative = inhibition in [1] was 12.7%; in assay [2] it was -1.56%; in assay [17], 81% [at 2.29 µM]. In assay [3], the activity, negative = inhibition was -4.72%. Moreover, the Potency entry in [6], in assay [7], in [14] and in [11] was “inactive” each time. Also, the result in [12] was inactive.
Turning to `COc1cccc(Cn2c(=O)c(-c3cccc(C#N)c3)nc3cnc(N4CCOCC4)nc32)c1`, the figures for the activity change, negative = inhibition in [1] and in [2] were 0.3% and 0.194%, respectively. For the same compound, the activity, negative = inhibition in assay [3] was 18.9%. In addition, the Potency in [4] is > 9.22 µM; in [5], > 46 µM. The Potency entry in assay [6], in assay [7], in assay [8], in [9], in [10] and in [11] was “inactive” throughout. In addition, the result in assay [12] was inactive.
As to `O=c1c(-c2cccc(Cl)c2)nc2cncnc2n1-c1ccccc1`, the figures for the activity change, negative = inhibition in assay [1] and in assay [2] were -18.9% and 9.76%, respectively. The Potency is 2 µM (active) in assay [16], > 9.22 µM in assay [4] and > 46 µM in [5]. Further, in assay [3], the activity, negative = inhibition was 0.546%. For the same compound, the Potency entry in [6], in [14], in assay [8], in [9], in assay [10] and in assay [11] was “inactive” in each case. For the same compound, in assay [12], the outcome was inactive.
Regarding `COc1ccccc1CNc1ccnc(-c2ccccc2Cl)n1`, the activity change, negative = inhibition was -21.9% in [1] and -0.207% in assay [2]. The Potency in [16] was 5.01 µM (active); in assay [4], > 46 µM; in assay [5] it was > 46 µM; in assay [19], 1.58 µM (active). For the same compound, the activity, negative = inhibition in assay [3] is -0.645%. Further, the Potency entry in assay [6], in assay [7], in assay [14], in assay [8], in assay [9] and in assay [10] was “inactive” throughout. Besides, the outcome in [12] was inactive.

The values above are taken from PubChem BioAssay (NCATS).
